Assay results from PubChem BioAssay (EPA / NIEHS).
Inconclusive results are not listed. The source made the active and inactive calls. Rule for the calls: active = hit-call score of the fitted dose curve at least 0.9, where 1 is the maximum; inconclusive = response in the unintended direction; inactive = score below 0.9.

What follows are compounds tested against human Adenosine A1 Receptor (AdoRA1), ADORA1 (gene 134) (UniProt P30542) (assay: NVS_GPCR_hAdoRA1: NovaScreen (NVS) G Protein-Coupled Receptor Assay for human Adenosine A1 Receptor (AdoRA1) (AID 2283254)).
Method in brief: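 Radioligand binding was run on human cortical membranes, cell-free, with filter-based scintillation counting 1 h after dosing. The primary screen was duplicate at 25 uM, followed by concentration series. Signal loss versus DMSO was fitted positive-direction.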

human Adenosine A1 Receptor (AdoRA1), ADORA1 (gene 134), sequence (P30542 whole entry, looked up): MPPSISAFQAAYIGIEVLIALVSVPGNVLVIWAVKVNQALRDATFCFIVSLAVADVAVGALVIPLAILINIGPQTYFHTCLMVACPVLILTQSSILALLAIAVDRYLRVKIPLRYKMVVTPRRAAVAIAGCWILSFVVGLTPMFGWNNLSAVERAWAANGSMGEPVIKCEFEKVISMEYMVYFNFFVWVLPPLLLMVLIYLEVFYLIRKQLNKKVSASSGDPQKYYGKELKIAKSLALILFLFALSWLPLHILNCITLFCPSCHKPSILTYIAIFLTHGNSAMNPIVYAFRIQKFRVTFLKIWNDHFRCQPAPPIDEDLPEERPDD

Q: How did the AC50 turn out when `O=C1c2ccccc2C(=O)c2c(Cl)cccc21` was run?
A: Its AC50 is 13.3 µM (active).

Q: With `O=C(c1ccccc1)c1ccc(O)cc1O` as the compound, how does the outcome read?
A: The outcome was “inactive”.

Q: `Nc1cccnc1N` was tested. Which AC50 did it give?
A: The AC50 was 9.6 µM (active).

Q: How did the outcome turn out when `CCC(C)CO` (stereo not given) was run?
A: Its outcome is “inactive”.

Q: `Cc1ccc(S(=O)(=O)C(I)I)cc1` was tested. Which AC50 did it give?
A: The AC50 was 33.2 µM (active).

Each compound was assayed against human Adenosine A2a Receptor (AdoRA2a), ADORA2A (gene 135) (UniProt P29274) (assay: NVS_GPCR_hAdoRA2a: NovaScreen (NVS) G Protein-Coupled Receptor Assay for human Adenosine A2a Receptor (AdoRA2a) (AID 2283256)).
Method in brief: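 Compounds screened in duplicate at 25 uM, with actives followed up in concentration series, for displacement of a radioligand from HEK293-derived receptor protein. Bound counts read by filter scintillation at 1.5 hours, DMSO as baseline.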

human Adenosine A2a Receptor (AdoRA2a), ADORA2A (gene 135), sequence (P29274 whole entry, looked up): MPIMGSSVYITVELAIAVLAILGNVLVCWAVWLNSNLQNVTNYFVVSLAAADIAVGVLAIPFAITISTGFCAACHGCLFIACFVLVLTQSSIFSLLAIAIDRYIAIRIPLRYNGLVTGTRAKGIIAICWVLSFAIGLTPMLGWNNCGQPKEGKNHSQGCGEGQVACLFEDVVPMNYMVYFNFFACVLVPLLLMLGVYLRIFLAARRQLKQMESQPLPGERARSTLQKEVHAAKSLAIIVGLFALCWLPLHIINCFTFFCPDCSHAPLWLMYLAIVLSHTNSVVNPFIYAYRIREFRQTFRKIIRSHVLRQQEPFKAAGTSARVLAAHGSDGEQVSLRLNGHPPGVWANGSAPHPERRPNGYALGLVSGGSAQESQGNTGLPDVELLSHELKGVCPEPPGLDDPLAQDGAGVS

Q: With `CCOC(C=C(C)CCC=C(C)C)OCC` as the compound, how does the outcome read?
A: The outcome was “inactive”.

Q: With `O=C(c1ccccc1)c1ccc(O)cc1O` as the compound, how does the AC50 read?
A: Its AC50 is 29.7 µM (active).

Q: How did the outcome turn out when `Nc1c(Br)cc([N+](=O)[O-])cc1Br` was run?
A: The outcome was “inactive”.

Each compound was assayed against D(1A) dopamine receptor (Homo sapiens) (UniProt P21728) (assay: NVS_GPCR_hDRD1: NovaScreen (NVS) G Protein-Coupled Receptor Assay for human Dopamine Receptor D1 (DRD1) (AID 2283269)).
Method in brief: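 Radioligand displacement binding on membranes/protein extracted from HEK293 expressing human D1, cell-free; read 1 h after dosing by filter-based scintillation counting. Primary screen in duplicate at 25 uM, actives followed up in concentration series; signal loss versus DMSO baseline.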

D(1A) dopamine receptor (Homo sapiens), sequence (P21728 whole entry, looked up): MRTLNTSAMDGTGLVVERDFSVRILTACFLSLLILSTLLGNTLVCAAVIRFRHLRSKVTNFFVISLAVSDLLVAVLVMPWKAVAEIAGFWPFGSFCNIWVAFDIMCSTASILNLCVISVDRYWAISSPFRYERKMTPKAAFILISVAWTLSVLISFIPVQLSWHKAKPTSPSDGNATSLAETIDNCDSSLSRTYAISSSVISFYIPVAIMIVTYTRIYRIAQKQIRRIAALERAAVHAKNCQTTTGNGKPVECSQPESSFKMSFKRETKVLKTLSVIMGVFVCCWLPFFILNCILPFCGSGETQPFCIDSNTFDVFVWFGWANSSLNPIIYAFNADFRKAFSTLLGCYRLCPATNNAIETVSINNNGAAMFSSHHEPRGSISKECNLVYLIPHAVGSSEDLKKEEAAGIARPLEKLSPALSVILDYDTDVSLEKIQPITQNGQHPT

Q: For `Oc1ccc2c(c1)CCC2`, which outcome is on record?
A: The outcome was “inactive”.

Q: With `c1ccc(C[P+](c2ccccc2)(c2ccccc2)c2ccccc2)cc1` as the compound, how does the outcome read?
A: Its outcome is “inactive”.

Q: How did the outcome turn out when `CCN(CC)c1ccc(N=Nc2ccccc2)cc1` was run?
A: Its outcome is “inactive”.

Q: With `CCN(CC)c1ccc(C=O)c(O)c1` as the compound, how does the outcome read?
A: The outcome was “inactive”.

Q: How did the outcome turn out when `O=C=Nc1cccc2c(N=C=O)cccc12` was run?
A: Its outcome is “inactive”.

Q: For `Oc1ccc(C2(c3ccc(O)c(C4CCCCC4)c3)CCCCC2)cc1C1CCCCC1`, which outcome is on record?
A: Its outcome is “inactive”.

Q: How did the outcome turn out when `CN1CN(C)CN(C)C1` was run?
A: Its outcome is “inactive”.

Q: With `OCCC(O)CO` (stereo not given) as the compound, how does the AC50 read?
A: The AC50 was 37.4 µM (active).

Q: With `Cc1ccc(S(=O)(=O)C(I)I)cc1` as the compound, how does the AC50 read?
A: Its AC50 is 6.43 µM (active).

Q: With `O=C1C=CC(=O)N1c1ccc(Cc2ccc(N3C(=O)C=CC3=O)cc2)cc1` as the compound, how does the AC50 read?
A: Its AC50 is 25 µM (active).

These compounds were tested against human Neurokinin, NK2 Receptor, TACR2 (gene 6865) (UniProt P21452) (assay: NVS_GPCR_hNK2: NovaScreen (NVS) G Protein-Coupled Receptor Assay for human Neurokinin, NK2 Receptor (AID 2283278);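 note: actives reduce bound radioligand signal relative to DMSO baseline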).
Method in brief: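 Radioligand binding on membranes from CHO cells expressing receptor, filter-based scintillation read 4 h after dosing. Initial duplicate screen at 25 uM, actives in concentration series; loss of signal versus DMSO.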

human Neurokinin, NK2 Receptor, TACR2 (gene 6865), sequence (P21452 whole entry, looked up): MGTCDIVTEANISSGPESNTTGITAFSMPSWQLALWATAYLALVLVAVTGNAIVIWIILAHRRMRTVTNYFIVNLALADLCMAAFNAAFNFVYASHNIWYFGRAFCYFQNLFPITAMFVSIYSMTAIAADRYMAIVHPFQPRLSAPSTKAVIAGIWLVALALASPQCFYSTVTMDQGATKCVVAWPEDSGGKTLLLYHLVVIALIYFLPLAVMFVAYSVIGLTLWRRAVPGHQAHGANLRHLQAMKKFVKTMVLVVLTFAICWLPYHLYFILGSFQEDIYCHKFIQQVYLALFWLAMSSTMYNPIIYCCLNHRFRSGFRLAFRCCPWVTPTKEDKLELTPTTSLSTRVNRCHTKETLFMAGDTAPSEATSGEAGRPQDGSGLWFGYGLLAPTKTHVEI

Q: With `CCN(CC)c1ccc(N=Nc2ccccc2)cc1` as the compound, how does the outcome read?
A: Its outcome is “inactive”.

Q: How did the AC50 turn out when `Oc1ccc(C2(c3ccc(O)c(C4CCCCC4)c3)CCCCC2)cc1C1CCCCC1` was run?
A: Its AC50 is 16.2 µM (active).

Q: With `O=C1OC(=O)c2ccc3c4c(ccc1c24)C(=O)OC3=O` as the compound, how does the outcome read?
A: The outcome was “inactive”.

Q: With `O=C1C=CC(=O)N1c1ccc(Cc2ccc(N3C(=O)C=CC3=O)cc2)cc1` as the compound, how does the AC50 read?
A: Its AC50 is 28.4 µM (active).

The compounds below were run against human Opioid Receptor Mu (Opiate Mu), OPRM1 (gene 4988) (UniProt P35372) (assay: NVS_GPCR_hOpiate_mu: NovaScreen (NVS) G Protein-Coupled Receptor Assay for human Opioid Receptor Mu (Opiate Mu) (AID 2283290);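 note: hits lower bound tracer signal versus DMSO meaning displacement of the ligand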).
Method in brief: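 Radioligand displacement binding on membranes from CHO cells expressing the receptor, 2.5 h after dosing, filter-based scintillation counting; loss of signal vs DMSO baseline. Screened in duplicate at 25 uM, actives then run in concentration series.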

human Opioid Receptor Mu (Opiate Mu), OPRM1 (gene 4988), sequence (P35372 whole entry, looked up): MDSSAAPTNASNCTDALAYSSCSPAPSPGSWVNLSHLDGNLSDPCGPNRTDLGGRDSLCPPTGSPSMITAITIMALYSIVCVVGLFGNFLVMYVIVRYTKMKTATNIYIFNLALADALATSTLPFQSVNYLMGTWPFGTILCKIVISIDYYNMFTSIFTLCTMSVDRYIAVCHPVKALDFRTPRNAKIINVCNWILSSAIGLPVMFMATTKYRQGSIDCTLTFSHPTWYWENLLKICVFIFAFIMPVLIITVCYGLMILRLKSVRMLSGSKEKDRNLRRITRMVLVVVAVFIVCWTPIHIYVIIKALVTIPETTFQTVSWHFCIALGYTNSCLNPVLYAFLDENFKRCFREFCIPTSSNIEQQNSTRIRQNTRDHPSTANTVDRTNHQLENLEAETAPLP

Q: `CCCCCCCCCCCCCC[P+](CCCC)(CCCC)CCCC` was tested. Which AC50 did it give?
A: Its AC50 is 1.07 µM (active).

Q: `CCCCCCCCn1sc(Cl)c(Cl)c1=O` was tested. Which AC50 did it give?
A: Its AC50 is 8.39 µM (active).

Q: How did the AC50 turn out when `c1ccc(C[P+](c2ccccc2)(c2ccccc2)c2ccccc2)cc1` was run?
A: Its AC50 is 1.09 µM (active).

Q: How did the outcome turn out when `CCN(CC)c1ccc(C=O)cc1` was run?
A: Its outcome is “inactive”.

Q: For `Cc1cccc(C)n1`, which outcome is on record?
A: The outcome was “inactive”.

Q: For `CCN(CC)c1ccc(C=O)c(O)c1`, which outcome is on record?
A: Its outcome is “inactive”.

Q: How did the AC50 turn out when `C#CC(O)CCC` (stereo not given) was run?
A: Its AC50 is 5.3 µM (active).

Q: `Oc1ccc(C2(c3ccc(O)c(C4CCCCC4)c3)CCCCC2)cc1C1CCCCC1` was tested. Which AC50 did it give?
A: Its AC50 is 17.3 µM (active).
